This excerpt belongs to a sample that is enriched for hits.
KDM5B inh: Primary screen for KDM5B Histone Demethylases FDH-coupled qHTS; AID 1347165, 2019; 220,000 compounds, 2.6% hits; KDM5B demethylase, FDH-coupled NADH fluorescence (FDH is formaldehyde dehydrogenase); Potency, µM (doses to about 57.7 µM), most hits filed as inhibitors; active = well fitted inhibition curve with a large enough effect; also: 0% is about no effect; nearly all actives have a fitted effect of over 70% in size
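KDM5BΔAP (200 nM final) in 50 mM HEPES pH 7.5, 0.01% Tween-20 was preincubated 10 min at RT with compound over a concentration range. Substrate mix (H3K4me3 12.5 µM, α-KG 25 µM, Fe²⁺, ascorbate, NAD⁺, FDH) was added, and NADH fluorescence change over 30 min gave dose-response curves.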
The depositor's hits bear a star; i = inactive; + = active, no number; [ ] = dose if it differs, or a comment. Potency is read from the fitted curve at half-maximal effect.

SMILES | KDM5B inh
CC(=O)c1cn(CC(=O)NCc2ccc(F)cc2)c2ccccc12 | i
COc1ccnc(N2CCN(CC3(O)CCCNC3)CC2)n1 (stereo not given) | i
COCCN1CCN(C[C@@H]2C=C(C)[C@H](Cc3nnc(-c4cccnc4)o3)C[C@H]2C(C)C)CC1 | i
Cc1ccc(N(C)S(=O)(=O)c2cccc(C(=O)NCCCN3CCCC3=O)c2)cc1 | i
Cc1cccc(CC(=O)N2CC(=O)Nc3ccc(Br)cc3C2c2ccccc2)c1 (stereo not given) | i
Cc1ccc(CNC(=O)c2cn(C)c3ccc(S(=O)(=O)N4CCOCC4)cc3c2=O)cc1 | i[11.5 µM]
CC(Oc1ccccc1)C(=O)NCc1nnc2ccc(-c3ccccc3)nn12 (stereo not given) | i
O=C(O)C(c1c[nH]c2cc(F)ccc12)N1CCN(c2cccc(Cl)c2)CC1 (stereo not given) | i
Cc1ccc(S(=O)(=O)N2CCN(C(C)c3nc4ccccc4c(=O)[nH]3)CC2)c(C)c1 (stereo not given) | i
CC(NC(=O)CSc1nnc(-c2ccccc2)o1)c1ccc2c(c1)CCCC2 (stereo not given) | i
Cc1ccccc1CN1Cc2nc(-c3cncnc3)ccc2OCC1=O | i
COc1ccccc1N1CCN(c2ncc3c(n2)CCN(Cc2ccccc2C)C3)CC1 | i
O=C(NCc1nc(-c2cccs2)no1)c1ccc2c(c1)OCO2 | i
COc1ccc(NC(=O)CSc2nncn3c2cc2oc(C)cc23)c(OC)c1 | i
Cc1ccc(F)cc1NC(=O)C(C)(C)c1ccccc1 | i
O=C(N1CCC(c2ccccc2)CC1)C1(c2ccc(Cl)cc2)CCOCC1 | i
O=C(CC1C(=O)NCCN1Cc1ccccc1)NC1C2CC3CC(C2)CC1C3 (stereo not given) | i
CN(C)c1nc2c(c(=O)[nH]c(=O)n2C)n1Cc1ccccc1Cl | i
Cc1ccc(NC(=O)Cc2c[nH]c3ccccc23)cc1C | i
Cc1ccc(CNC(=O)C2CCN(c3cc(C(F)(F)F)ncn3)CC2)cc1 | i
CN(C)C[C@@H]1CN(c2ncccn2)C[C@H]1NC(=O)c1nn(C)c2ccccc12 | 32µM*
COc1ccc(NC(=O)COc2ccc(Cl)cc2Cl)c2cccnc12 | i
COc1cccc(-c2nc3cnccn3c2NCCC(=O)N2CCc3ccccc32)c1 | 22µM*
Cc1noc(C)c1CNC(=O)CC(C)(C)C | i
CCOC(=O)C1CCN(C(=O)CC(c2ccc(OC)c(OC)c2)c2c[nH]c3c(CC)cccc23)CC1 (stereo not given) | i
SMILES | KDM5B inh
OCC#CC[N+]1(CC#Cc2ccc(C#CC[N+]3(CC#CCO)CCCCC3)cc2)CCCCC1 | i
CC(=O)c1c(C)[nH]c(C(=O)C(C)Sc2ccccc2Br)c1C (stereo not given) | i
CCC(=O)Nc1c(-c2cc(=O)oc3ccc(CC)cc23)oc2ccccc12 | i
COc1ccc(C(=O)NC2CCc3nn(CC4CC4)c(=O)n3CC2)c(C)c1 (stereo not given) | i
Cc1nnc(-c2cc(-c3ccsc3)ccn2)n1C(C)C | i
COCCCNc1cc(-c2cccs2)nc2c(C)noc12 | i
O=C(CN1CCN(Cc2ccccc2)CC1)Nc1ccc(Cl)cc1 | i
O=C(Nc1cccc(OC(F)(F)F)c1)C1(CCO)CCN(c2ncccn2)C1 (stereo not given) | 25µM*
Cc1ccc(C2Cn3nnc(-c4noc(-c5cc(Cl)ccc5F)n4)c3CO2)cc1 (stereo not given) | i
O=C(NCC(c1cccnc1)N1CCN(Cc2ccccc2)CC1)C(=O)Nc1cccc(F)c1 (stereo not given) | i
COc1ccc2cc(C(=O)O)nnc2c1 | i
CN(C)C(CNC(=O)c1cc(=O)c2cc(Cl)ccc2o1)c1ccco1 (stereo not given) | i
O=C(CSc1ncc(-c2ccccc2)o1)Nc1ccc(Cl)cc1 | i
COC[C@@H]1CN(c2cnccn2)C[C@H]1C(=O)NCC1CC1 | 18µM*
O=C(C1CCC1)N1CCCC(Cc2nc(C3CCOCC3)no2)C1 (stereo not given) | 35µM*
O=C(NCC1CC1)c1cc(C2CC2)nc2onc(C3CCCN3)c12 (stereo not given) | 89µM*
CN(C)CCNC(=O)c1cc(-c2ccc(F)cc2)cc2ncn(C)c12 | 28µM*
Cc1cc(C(=O)NCc2ccccc2F)c2ccccc2n1 | i
CC[C@H]1CN(C(=O)c2ccnc(Cl)c2)CC[C@H]1CC(=O)O | i
COCCOc1ccc(-c2noc([C@@H]3CCCN3Cc3c[nH]c4ccccc34)n2)cn1 | i
COc1ccc(NC(=O)c2cnc3c(c2)N(c2ccccc2OC)CCC3)cn1 | i
O=C1c2cnc(-c3cccc(C(F)(F)F)c3)nc2OCCN1Cc1ccccc1 | i
COCc1ccc2c(c1)c(OC(C)(C)C(=O)NC1CCC(O)CC1)nn2CCC(C)C (stereo not given) | 32µM*
CCCC(C#N)NC(=O)Cc1c[nH]c2ccccc12 (stereo not given) | i
CC(NC(=O)c1ccc(-c2ccccc2)cc1)c1ccccc1 (stereo not given) | i
SMILES | KDM5B inh
CC(C)C(=O)N1CCN(C(=O)C2CC(=O)N(c3cccc(C(F)(F)F)c3)C2)CC1 (stereo not given) | i
Cc1cccc(-c2ccc3c(c2)C(=O)N2CC[C@H](NC(=O)NC(C)C)[C@H]2C(=O)N3)c1C | i
COc1ccc(C(=O)NC[C@H]2O[C@@H](CC(=O)N3CCN(c4ccccn4)CC3)[C@H](O)[C@@H]2O)cc1 | i
CC(Sc1cc(F)ccc1F)C(N)=O (stereo not given) | i
O=C(OCc1c(Cl)cccc1Cl)c1ccc(CN2CCCC2=O)cc1 | i
O=C(COC(=O)c1cc(=O)c2ccccc2o1)Nc1ccc(Cl)cc1 | i
CC(=O)c1c(C)[nH]c(-c2csc(CC(=O)Nc3cccc(C)c3)n2)c1C | i
COC(=O)/C(=C\C(C#N)=C/N(C)C)C(C)=O | i
COc1ccc(OCC2(C)COc3ccc(C(=O)NCc4ccco4)cc3N2)cc1 (stereo not given) | 18µM*
O=C(c1ccccn1)N1CCN(c2cc(-c3cccs3)[nH]n2)CC1 | i
COc1ccc(SC(C)C(=O)NC(C)(C#N)C(C)C)cc1 (stereo not given) | i
CC(=O)N1CCc2ccc(C(=O)N3CCC(C)CC3)cc21 | i
CCN(CC)CC1CCN(C(=O)CCc2c[nH]c3ccccc23)CC1 | i
Cc1oc(-c2nc(C#N)c(NC3CC3)o2)cc1S(=O)(=O)N(C)c1ccccc1 | i
CCNC(=O)Cc1c[nH]c2ncc(-c3cccnc3OC)cc12 | 40µM*
COc1cc2c(cc1OC)C(C[C@H]1CN(C(=O)Nc3ccc(Cl)cc3)CC[C@H]1CC(=O)O)=NCC2 | 28µM*
COc1cc2c(cc1OC)C(C[C@H]1CN(C(=O)Nc3cccc(Cl)c3)CC[C@H]1CC(=O)O)=NCC2 | 32µM*
O=C1Cc2c(-c3ccc4ccccc4c3)n[nH]c2CN1CCc1ccncc1 | i
CCOCCCNC(=O)c1ccoc1 | i
N#CCCSc1sc(=S)sc1SCc1c(F)c(F)c(F)c(F)c1F | i
Cc1ccc(NC(=O)C(C)C)cc1Cl | i
CCC(C(=O)Nc1ccccc1OCc1cc(=O)n2cccc(C)c2n1)c1ccccc1 (stereo not given) | i
C#CCNC(=O)c1nc(-c2ccc([S+](C)(=O)[O-])cc2)c2cnccn12 | +
Fc1ccc(-c2noc([C@@H]3CCCN3Cc3ccccc3F)n2)nc1 | i

Source: PubChem
